From PubChem BioAssay (NCATS)
“And” between values parts separate entries of the source, which are not always exact repeats. Equal entries are not always repeated. Records with an inconclusive call do not appear. The source made the active and inactive calls. Calls follow the shape of the dose curve; as a rule, active = well fitted curve in the direction sought with a large enough effect; inconclusive = small, poorly fitted or top-dose-only effect, or another doubt; inactive = no such curve, though single readings can be large; an effect the other way counts as inactive or inconclusive.

What was measured:
[1] = target: Cellular tumor antigen p53 (Homo sapiens) (UniProt P04637); test: Primary qHTS for small molecule compounds that upregulate eGFP-tagged delta133p53alpha (in N-terminal) cells. (AID 2060322); settings: NCI-H358 eGFP-delta133p53alpha fluorescence, 24 h; activation: stronger effect = higher value; also: nearly all actives have a fitted effect of over 75% in size; also: potency is read from the fitted curve at half-maximal effect;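 as to activation: series mostly up to about 56 µM; 0% = DMSO vehicle and 100% = reference activator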
Chain of Cellular tumor antigen p53 (Homo sapiens) (P04637 whole entry, looked up): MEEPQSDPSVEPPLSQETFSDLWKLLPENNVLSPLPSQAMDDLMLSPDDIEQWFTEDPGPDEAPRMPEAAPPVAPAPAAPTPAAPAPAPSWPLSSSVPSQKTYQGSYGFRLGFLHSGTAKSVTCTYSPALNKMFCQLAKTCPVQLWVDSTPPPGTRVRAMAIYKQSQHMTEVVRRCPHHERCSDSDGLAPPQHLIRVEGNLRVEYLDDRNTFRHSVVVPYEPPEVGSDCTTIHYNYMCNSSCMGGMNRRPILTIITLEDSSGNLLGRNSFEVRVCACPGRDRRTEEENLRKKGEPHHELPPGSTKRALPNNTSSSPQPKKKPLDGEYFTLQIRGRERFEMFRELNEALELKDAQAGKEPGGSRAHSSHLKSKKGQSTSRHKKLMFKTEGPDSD
Procedure, shortened: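 NCI-H358 cells pre-induced 24 h with 10 ng/ml doxycycline to express N-terminal eGFP-delta133p53alpha, then dosed 24 h at 37C without doxycycline; fixed, Hoechst-stained, GFP intensity by laser scanning cytometry, normalized to DMSO (0%) and 57.5 uM 5-azacytidine (100%).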

[2] = target: Aldehyde dehydrogenase, mitochondrial (Homo sapiens) (UniProt P05091); test: qHTS for Inhibitors of the Aldehyde Dehydrogenase Family (ALDH2) Primary screen (AID 2061308);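 also: plate controls were vehicle for no effect and reference inhibitor for full effect; nearly all actives have a fitted effect of over 55% in size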
[3] = target: Retinaldehyde dehydrogenase 3 (Homo sapiens) (UniProt P47895); test: qHTS for Inhibitors of the Aldehyde Dehydrogenase Family (ALDH1A3) Primary screen (AID 2061315);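 also: plate controls were DMSO vehicle for no effect and reference inhibitor for full effect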
[4] = BET inhibitor-based combinations targeting novel dependencies in MECOM-rearranged (r) AML: SET-2 cell line (AID 2202231); settings: SET-2 AML cells viability, CellTiter-Glo luminescence, 48 h; viability: stronger effect = lower value, concentration not given here; also: nearly all actives have a fitted effect of over 35% in size; also: potency is read from the fitted curve at half-maximal effect;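 as to viability: plate controls were DMSO treated cells for no effect and wells without cells for full effect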
Procedure, shortened: (§1)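 Here, 11-point titrations of each agent were applied to 500 seeded cells and incubated 48 hr; CellTiter-Glo signal, scaled against DMSO and empty wells, was integrated as AUC, then Z-scored within the individual line.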

[5] = BET inhibitor-based combinations targeting novel dependencies in MECOM-rearranged (r) AML: OCI-AML3 cell line (AID 2202232); settings: Potency: OCI-AML3 viability; also: nearly all actives have a fitted effect of over 35% in size; also: potency is read from the fitted curve at half-maximal effect
Procedure, shortened: as §1

[6] = BET inhibitor-based combinations targeting novel dependencies in MECOM-rearranged (r) AML: MV-4-11 cell line (AID 2202233); also: nearly all actives have a fitted effect of over 45% in size; also: potency is read from the fitted curve at half-maximal effect
Procedure, shortened: (§2)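 Normalized to DMSO and empty-well controls, the luminescence data from CellTiter-Glo after 48 hr drug exposure were fitted across 11 concentrations. Reported metrics are area under the dose-response curve and its Z-transformed form.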

[7] = BET inhibitor-based combinations targeting novel dependencies in MECOM-rearranged (r) AML: HNT-34 cell line (AID 2202234); also: nearly all actives have a fitted effect of over 35% in size; also: potency is read from the fitted curve at half-maximal effect
Procedure, shortened: as §2

[8] = BET inhibitor-based combinations targeting novel dependencies in MECOM-rearranged (r) AML: UCSD-AML1 cell line (AID 2202235); also: nearly all actives have a fitted effect of over 40% in size; also: potency is read from the fitted curve at half-maximal effect
Procedure, shortened: as §2

[9] = BET inhibitor-based combinations targeting novel dependencies in MECOM-rearranged (r) AML: AML-191 cell line (AID 2202236; also: nearly all actives have a fitted effect of over 35% in size; also: potency is read from the fitted curve at half-maximal effect)
Procedure, shortened: as §1

[10] = BET inhibitor-based combinations targeting novel dependencies in MECOM-rearranged (r) AML: AML-194 cell line (AID 2202237; also: nearly all actives have a fitted effect of over 40% in size; also: potency is read from the fitted curve at half-maximal effect)
Procedure, shortened: as §1

CCCC(CCC)C(=O)Nc1ccn([C@@H]2O[C@H](CO)[C@@H](O)C2(F)F)c(=O)n1
active: Potency [4] 3.72 µM | Potency [5] 0.934 µM | Potency [6] 1.05 µM | Potency [7] 4.68 µM | Potency [8] 4170 nM | Potency [9] 2.35 µM | Potency [10] 2.63 µM
inactive: activation [1] -16.2% | Potency [2] | Potency [3]

COC(=O)Nc1ccc(-c2nc(N3CCOCC3)c3cnn(C4CCN(Cc5cccnc5)CC4)c3n2)cc1
inactive: activation [1] 9.82% | Potency [2] | Potency [3]
active: Potency [4] 2.63 µM | Potency [5] 2.63 µM | Potency [6] 1.32 µM | Potency [7] 1.18 µM | Potency [8] 525 nM | Potency [9] 1.86 µM

Cn1c(=O)n(-c2ccc(C(C)(C)C#N)cc2)c2c3cc(-c4cnc5ccccc5c4)ccc3ncc21
inactive: activation [1] 13% and 27.3% | Potency [2] | Potency [3]
active: Potency [4] 0.17 µM | Potency [5] 0.241 µM | Potency [6] 0.17 µM | Potency [7] 0.135 µM | Potency [8] 42.8 nM | Potency [9] 0.0428 µM

c1cncc(CN2CCC(n3ncc4c(N5CCOCC5)nc(-c5ccc6[nH]ccc6c5)nc43)CC2)c1
active: Potency [4] 3.72 µM | Potency [5] 7.42 µM | Potency [6] 3.72 µM | Potency [7] 2.95 µM | Potency [8] 833 nM
inactive: activation [1] -11.7% and 12.5% | Potency [2] | Potency [3]

CCn1nnc2c(N3CCOCC3)nc(-c3ccc(NC(=O)Nc4ccc(C(=O)N5CCN(C)CC5)cc4)cc3)nc21
active: Potency [4] 1.86 µM | Potency [5] 0.263 µM | Potency [6] 0.166 µM | Potency [7] 0.148 µM | Potency [8] 186 nM
inactive: activation [1] 37.4% and 20.5% | Potency [2] | Potency [3]

c1ccc(-c2ccc(CNc3nc(-c4ccccn4)nnc3-c3ccccc3)cc2)cc1
inactive: activation [1] -11.7% | Potency [2] | Potency [3]
active: Potency [4] 2.35 µM | Potency [5] 1.32 µM | Potency [6] 1.18 µM | Potency [7] 1.32 µM | Potency [8] 1050 nM | Potency [9] 0.934 µM | Potency [10] 1.05 µM

CN1CCN(C2CCN(C(=O)Nc3cc(Oc4ccc(NC(=O)C5(C(=O)Nc6ccc(F)cc6)CC5)c(F)c4)ccn3)CC2)CC1
active: Potency [1] 26.9 µM | Potency [4] 20.9 µM | Potency [5] 23.5 µM | Potency [6] 0.296 µM | Potency [7] 3.72 µM | Potency [8] 7420 nM | Potency [9] 18.6 µM | Potency [10] 11.8 µM
inactive: Potency [2] | Potency [3]

Cc1ccccc1C(C(=O)NC1CCCCC1)N(C(=O)CNc1ccc(C#N)cc1)c1cccc(F)c1 (centres undefined)
inactive: activation [1] 17.1% and 3.57% | Potency [2] | Potency [3] | viability [4] 109% | Potency [5] | Potency [6] | Potency [7] | Potency [8] | Potency [9]

O=C1CCC[C@@H]2[C@H]3CCC[N+]4([O-])CCC[C@@H](CN12)[C@@H]34 (some centres undefined)
inactive: activation [1] 7.08% and -17.9% | Potency [2] | Potency [3] | viability [4] 118% | Potency [5] | Potency [6] | Potency [7] | Potency [8] | Potency [9]

Cc1cc(C(C)Nc2ccccc2)c2nc(N3CCOCC3)cc(=O)n2c1 (centres undefined)
active: Potency [5] 2.63 µM | Potency [6] 16.6 µM | Potency [7] 16.6 µM | Potency [8] 16600 nM | Potency [9] 18.6 µM | Potency [10] 23.5 µM
inactive: activation [1] 9.6% and -9.82% | Potency [2] | Potency [3] | viability [4] 91.4%

COc1ccc(-c2cc3c(C)nc(N)nc3n(C3CCC(OCCO)CC3)c2=O)cn1 (centres undefined)
active: Potency [4] 1.66 µM | Potency [5] 0.417 µM | Potency [6] 0.296 µM | Potency [7] 0.59 µM | Potency [8] 105 nM | Potency [9] 0.296 µM | Potency [10] 0.209 µM
inactive: activation [1] 3.45% | Potency [2] | Potency [3]

CC(=O)Nc1ccc(C(=O)Nc2ccccc2N)cc1
inactive: activation [1] 3% and -4.47% | Potency [2] | Potency [3]
active: Potency [4] 7.42 µM | Potency [5] 16.6 µM | Potency [6] 5.9 µM | Potency [7] 11.8 µM | Potency [8] 10500 nM | Potency [9] 18.6 µM

Cn1cc(-c2[nH]c3cc(NC(=O)[C@H](N)C4CCCCC4)cc4c3c2C=NNC4=O)cn1
inactive: activation [1] 23.5% | Potency [2] | Potency [3]
active: Potency [4] 16.6 µM | Potency [5] 5.25 µM | Potency [6] 0.263 µM | Potency [7] 1.05 µM | Potency [8] 1050 nM

FC(F)(F)c1ccc(Nc2nc(-c3c(C(F)(F)F)nc4ccccn34)cs2)cc1
active: Potency [4] 0.833 µM | Potency [5] 0.417 µM | Potency [6] 0.417 µM | Potency [7] 0.332 µM | Potency [8] 332 nM | Potency [9] 0.296 µM | Potency [10] 0.332 µM
inactive: activation [1] -3.82% | Potency [2] | Potency [3]

Cn1c2cc(S(C)=O)sc2c2cnn(Cc3cccc(N)c3)c(=O)c21 (centres undefined)
inactive: activation [1] 15.5% | Potency [2] | Potency [3] | viability [4] 104% | Potency [5] | Potency [6] | Potency [7] | Potency [8] | Potency [9] | Potency [10]

CCOC(=O)[C@H]1O[C@@H]1C(=O)N[C@@H](CC(C)C)C(=O)NCCC(C)C
active: Potency [5] 18.6 µM | Potency [6] 14.8 µM
inactive: activation [1] 4.33% | Potency [2] | Potency [3] | viability [4] 108% | Potency [7] | Potency [8] | Potency [9] | Potency [10]

CCC(CC)CC1(C(=O)Nc2ccccc2SC(=O)C(C)C)CCCCC1
inactive: activation [1] 18.8% | Potency [2] | Potency [3] | viability [4] 117% | Potency [5] | Potency [6] | Potency [7] | Potency [8] | Potency [9] | Potency [10]

Cc1cn2cc(C(=O)N(C)CCO)cc(N[C@@H]3CCOc4cccc(C)c43)c2n1
inactive: activation [1] -18% and -4.46% | Potency [2] | Potency [3] | viability [4] 112% | Potency [5] | Potency [6] | Potency [7] | Potency [8] | Potency [9] | Potency [10]

CCCn1c(=O)c2[nH]c(-c3cnn(Cc4cccc(C(F)(F)F)c4)c3)nc2n(CC)c1=O
inactive: activation [1] 0.955% | Potency [2] | Potency [3] | viability [4] 114% | Potency [5] | Potency [6] | Potency [7] | Potency [8] | Potency [9] | Potency [10]

COc1cc2c(Nc3ccc(Cl)c(Cl)c3F)ncnc2cc1OCC1C[C@@H]2CN(C)C[C@@H]2C1 (some centres undefined)
active: Potency [1] 13.5 µM and 19.3 µM | Potency [4] 23.5 µM and 20.9 µM | Potency [5] 18.6 µM and 13.2 µM | Potency [6] 5.9 µM and 5.25 µM | Potency [7] 1.05 µM and 1.18 µM | Potency [8] 9340 nM | Potency [9] 14.8 µM and 10.5 µM | Potency [10] 13.2 µM and 10.5 µM
inactive: Potency [2] | Potency [3]

Cc1c(C(=O)Nc2ccc(N3C[C@@H](C)O[C@@H](C)C3)nc2)cccc1-c1ccc(OC(F)(F)F)cc1
inactive: activation [1] 18.3% and -6.33% | Potency [2] | Potency [3] | viability [4] 98.5% | Potency [5] | Potency [7] | Potency [8] | Potency [9] | Potency [10]
active: Potency [6] 5.25 µM

C=C1C(=O)[C@@]23C(CC[C@@H]1[C@H]2O)[C@@]12CO[C@]3(O)[C@@H](O)[C@@H]1C(C)(C)CC[C@@H]2O (some centres undefined)
inactive: Potency [2] | Potency [3]
active: Potency [1] 27.3 µM | Potency [4] 9.34 µM | Potency [5] 3.32 µM | Potency [6] 2.63 µM | Potency [7] 2.35 µM | Potency [8] 5900 nM | Potency [9] 8.33 µM | Potency [10] 11.8 µM

CCN1CCN(Cc2ccc(NC(=O)c3ccc(C)c(NC(=O)c4cncc(-c5cccs5)c4)c3)cc2C(F)(F)F)CC1
inactive: Potency [2] | Potency [3]
active: Potency [1] 26.9 µM | Potency [4] 5.9 µM | Potency [5] 4.17 µM | Potency [6] 0.118 µM | Potency [7] 0.0148 µM | Potency [8] 1050 nM | Potency [9] 1.05 µM | Potency [10] 1.18 µM

CCc1ccc(C(=O)Nc2cc(CN3CCN(C)CC3)cc(C(F)(F)F)c2)cc1C#Cc1cnc2ccnn2c1
active: Potency [1] 19 µM | Potency [4] 14.8 µM | Potency [5] 10.5 µM | Potency [6] 7.42 µM | Potency [7] 1.86 µM | Potency [8] 9340 nM | Potency [9] 5.9 µM | Potency [10] 5.9 µM
inactive: Potency [2] | Potency [3]

CCNC(=O)Nc1ncc(-c2cc(-c3c(C)cc(OC)cc3C)nc(-c3cnccn3)n2)s1
inactive: activation [1] -5.36% | Potency [2] | Potency [3] | viability [4] 114% | Potency [5] | Potency [6] | Potency [7] | Potency [8] | Potency [9] | Potency [10]

CS(=O)(=O)N1CCC(NC(=O)c2[nH]ncc2NC(=O)c2c(Cl)cccc2Cl)CC1
inactive: Potency [2] | Potency [3]
active: Potency [1] 3.01 µM | Potency [4] 2.35 µM | Potency [5] 1.48 µM | Potency [6] 0.59 µM | Potency [7] 2.09 µM | Potency [8] 1480 nM | Potency [9] 1.18 µM | Potency [10] 1.86 µM

Cc1cccc(Oc2cnc(=O)[nH]c2)c1
inactive: activation [1] -25% | Potency [2] | Potency [3] | viability [4] 115% | Potency [5] | Potency [6] | Potency [7] | Potency [8] | Potency [9] | Potency [10]

Cc1cnc(Nc2ccc(OCCN3CCCC3)cc2)nc1Nc1cccc(S(=O)(=O)NC(C)(C)C)c1
active: Potency [4] 4.68 µM | Potency [5] 2.63 µM | Potency [6] 0.742 µM | Potency [7] 1.66 µM | Potency [8] 2350 nM | Potency [9] 3.32 µM | Potency [10] 5.25 µM
inactive: activation [1] 27.2% and -7.14% and 27.9% | Potency [2] | Potency [3]

OCCCNc1cc(-c2ccnc(Nc3cccc(Cl)c3)n2)ccn1
inactive: Potency [2] | Potency [3]
active: Potency [1] 172 nM and 301 nM | Potency [4] 0.132 µM | Potency [5] 0.118 µM | Potency [6] 0.132 µM | Potency [7] 0.132 µM | Potency [8] 83.3 nM | Potency [9] 0.0934 µM | Potency [10] 0.332 µM
